Screens as filed in PubChem.
A selection: hits, their analogues and other compounds. The true share with any hit is near 4.7%.
ALR inh: inhibitors of human ALR sulfhydryl oxidase, primary screen, biochemical, H2O2 detection, HRP-luminol luminescence, single point. FAD-linked sulfhydryl oxidase ALR (Homo sapiens), P55789. purified ALR, DTT oxidation. inhibition, % (test concentration not listed). 3.8% of 290,000 active. AID 485317, 2010;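 active = mean replicate inhibition above about 79%, with every replicate also reaching it, limit read from the data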
Efflux pump inh: inhibitors of Candida efflux pumps in yeast, primary screen, S. cerevisiae, Nile Red, multiplex; S. cerevisiae Candida pump triplex; inhibition, % at 10 µM; 0.44% of 330,000 active; AID 485275, 2010;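 active = plate passing quality check with inhibition over a set limit, or well fluorescence over plate mean plus 4 SD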;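 also: Nile Red retained in pooled yeast measured as flow cytometry median fluorescence; higher means more Nile Red kept so more efflux inhibition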
PABP FP inh: PABP poly(A) RNA binding inhibitors, primary screen, biochemical, fluorescence polarization, uHTS. 1% of 290,000 active. AID 2014, 2009. inhibition, % at 35 µM. Polyadenylate-binding protein 1 (Homo sapiens), P11940;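 also: calls also rest on retests at 20 µM and on dose response follow-up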
Target sequence (P11940 whole entry, looked up): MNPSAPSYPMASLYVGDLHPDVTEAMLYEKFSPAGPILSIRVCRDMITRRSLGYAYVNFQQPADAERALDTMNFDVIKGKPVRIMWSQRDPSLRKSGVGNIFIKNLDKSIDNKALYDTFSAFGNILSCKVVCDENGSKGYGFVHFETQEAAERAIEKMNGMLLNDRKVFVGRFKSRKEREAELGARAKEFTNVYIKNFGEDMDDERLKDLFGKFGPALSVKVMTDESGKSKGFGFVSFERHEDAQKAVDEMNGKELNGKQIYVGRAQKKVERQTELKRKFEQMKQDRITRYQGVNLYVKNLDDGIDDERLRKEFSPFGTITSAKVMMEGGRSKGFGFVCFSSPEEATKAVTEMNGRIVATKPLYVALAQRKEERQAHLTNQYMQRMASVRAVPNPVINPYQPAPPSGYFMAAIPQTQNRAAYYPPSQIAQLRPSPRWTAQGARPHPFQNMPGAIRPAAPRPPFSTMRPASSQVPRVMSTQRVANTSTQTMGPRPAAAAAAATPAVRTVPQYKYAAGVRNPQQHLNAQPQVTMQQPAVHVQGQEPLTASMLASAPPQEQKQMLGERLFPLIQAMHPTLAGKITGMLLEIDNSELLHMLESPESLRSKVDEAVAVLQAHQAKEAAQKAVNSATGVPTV
eIF4H FP inh: human eIF4H binding inhibitors, primary screen, translation initiation inhibitor project, biochemical, uHTS, fluorescence polarization; eIF4H fluorescence polarization binding assay; inhibition, % at 35 µM; 0.94% of 290,000 active; Eukaryotic translation initiation factor 4H (Homo sapiens), Q15056;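 also: calls also rest on retests at 20 µM and on dose response follow-up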
PABP1 MLLE inh: inhibitors of PABP1 MLLE–PAM2 peptide binding, primary screen, biochemical, fluorescence polarization, FITC-PAM2, GST-MLLE; Polyadenylate-binding protein 1 (Homo sapiens), P11940; inhibition, % at 20 µM; 0.36% of 360,000 active; AID 588489, 2011; in the data active = inhibition above about 35%, passing the limit was not always enough
UBC9 SUMO inh: inhibitors of in vitro SUMOylation cascade, primary screen, biochemical, HTRF, uHTS. inhibition, % at 35 µM. HTRF SUMOylation assay, SAE1/SAE2 + UBC9. 0.36% of 290,000 active. SUMO-conjugating enzyme UBC9 (Homo sapiens), P63279; in the data active = inhibition above about 50%, passing the limit was not always enough
A number is an active result; 0 = inactive; ? = inconclusive; - = no result given; + = active, no number. Unless noted, no rule for the calls is given here.

SMILES	ALR inh	Efflux pump inh	PABP FP inh	eIF4H FP inh	PABP1 MLLE inh	UBC9 SUMO inh
CCN(C(=O)COC(=O)c1ccc(N2C(=O)c3ccccc3C2=O)cc1)C1CCS(=O)(=O)C1 (stereo not given)	0	0	0	0	0	0
Cn1c(SCC(=O)c2ccc(-c3ccccc3)cc2)nnc1-c1ccco1	88	0	0	0	0	0
CCOC(=O)c1c(C)[nH]c(C(=O)N/N=C\c2ccccc2O)c1C	0	0	59.3	0	0	0
Cn1c(=O)c2[nH]c(CN(Cc3ccccc3)Cc3ccccc3)nc2n(C)c1=O	0	0	0	0	0	0
Cc1cc(C)cc(N=Cc2[nH]c3ccc(Br)c(Cl)c3c2O)c1	-	0	3.8	?	0	0
O=c1cc(O)nc(SCc2ccccc2)n1-c1ccc(Cl)cc1	98	0	0	0	0	0
Cc1sc2ncnc(OCC(=O)N3CCN(C(=O)c4ccco4)CC3)c2c1C	-	0	0	0	0	0
CCCCCCN1C[C@@H](O)[C@H](n2cc(C3CC3)nn2)C[C@@H]1c1ccc(Cl)cc1	-	-	-	-	0	-
O=C1NC(=S)/C(=C\c2ccc(-c3ccccc3Cl)o2)S1	-	0	0	?	0	0
Cc1cc(C)nc(Nc2n[nH]c(-c3ccccc3Br)n2)n1	0	0	0	0	0	0
Cc1nc(SCc2ccc(Cl)cc2)ncc1C(=O)O	0	0	0	0	0	0
COc1ccccc1NCCC(=O)OCC(=O)NC1CCCCCC1	99	0	0	0	0	0
COc1cnc(SCc2ccc(Cl)cc2)nc1Cl	98.3	0	0	0	0	0
CCCc1cc(-n2ccnc2)n2c(nc3ccccc32)c1C#N	0	0	0	124.6	0	0
Cc1ccc(NCc2nnc3n2CCCCC3)c(C)c1	99	0	0	0	0	0
Cc1sc2nc(CN3CCOCC3)nc(Cl)c2c1C	0	0	0	0	0	0
COc1ccc(N=C(C)C2=C(O)c3ccccc3C2=O)cc1	0	0	0	0	0	0
C[n+]1ccc(/C=C/c2ccc(Br)cc2)cc1	0	0	0	0	0	0
COc1cc(C(=O)NCC(=O)NNC(=O)C2COc3ccccc3O2)cc(OC)c1OC (stereo not given)	0	0	-	-	0	-
O=C(NC(=S)Nc1ccccc1Br)c1ccco1	-	0	0	0	45.5	0
CCN1C(=O)c2ccccc2Sc2ccc(C(=O)NCCCN3CCCCC3)cc21	0	0	0	0	0	0
Cn1c(NC(=O)/C=C/c2ccccc2)cc(=O)n(C)c1=O	0	0	0	0	0	0
O=C(CN1CCc2ccccc21)NCc1ccc2c(c1)OCO2	98.8	0	0	0	0	0
CCOC(=O)c1csc(NC(=O)CSc2nnnn2CC)n1	99	0	0	0	0	0
COC(=O)c1sc(-c2ccccc2)cc1NC(=O)C1CC1	0	0	0	0	0	0
SMILES	ALR inh	Efflux pump inh	PABP FP inh	eIF4H FP inh	PABP1 MLLE inh	UBC9 SUMO inh
CSc1ccc(CN2CCC2(C)C(=O)NC2CCN(Cc3ccccc3)CC2)cc1 (stereo not given)	-	-	-	-	0	-
Cc1ccc([N+](=O)[O-])cc1S(=O)(=O)Nc1ccc(O)c(Sc2ncn[nH]2)c1	94	0	0	0	41	0
O=C(Nc1cccc(Cl)c1N1CCCCC1)c1ccc(N2CCOCC2)c([N+](=O)[O-])c1	0	0	71.3	+	0	0
CCN(CCCNC(=O)C1CCN(S(=O)(=O)CC)CC1)c1ccccc1	99	0	0	0	0	0
COc1ccc2c(c1)c(=O)oc1c(C)c(OCC(=O)N3CCc4ccccc4C3)ccc12	0	0	0	0	0	0
Cc1cc2n(n1)C(c1ccccc1Cl)Nc1ccccc1-2 (stereo not given)	98	0	0	0	0	0
COc1ccc(-c2nc(CS(=O)(=O)CC(=O)NC3CCCCCC3)c(C)o2)cc1	99	0	0	0	0	0
COCCN1C=C2C(=O)C(C)(OC(=O)CCC(=O)OC)C(=O)C(Br)=C2C=C1c1ccc(OC)cc1 (stereo not given)	-	0	-	-	0	-
O=C(CSc1nnc(CNC(=O)c2ccco2)o1)Nc1ccccc1C(F)(F)F	0	0	0	0	0	0
c1ccc(-n2ncc3c2ncn2nc(-c4ccco4)nc32)cc1	0	0	0	50	0	0
COc1cc(/C=N/NC(=O)C2COc3ccccc3O2)ccc1O (stereo not given)	99	0	0	0	0	0
CC/C(=N\NC(=O)CCC(=O)NCc1ccccc1)c1ccc(O)cc1	98.8	0	0	0	0	0
CN(C)CCCN1c2ccccc2Sc2ccc(Cl)cc21	98	0	0	0	0	0
CS(=O)(=O)N1CCc2cc(C(=O)Nc3ccc(O)cc3)ccc21	99.1	0	0	0	0	0
CC(C)NC(=O)C1(C)CCCCN1Cc1ccc(OCc2ccccc2)cc1 (stereo not given)	-	-	-	-	0	-
C=CCN1C=C2C(=O)C(C)(OC(=O)CCC(=O)OC)C(=O)C(Br)=C2C=C1c1ccc(OC)cc1 (stereo not given)	0	0	50.1	94.9	0	0
Cc1ccc2cc3c(N)c(C(=O)Nc4c(C)[nH]c(=O)[nH]c4=O)sc3nc2c1	96	0	81	0	0	0
CC(=O)C1=C(C)NC(SCc2cccc3ccccc23)=C(C#N)C1c1ccco1 (stereo not given)	99	0	0	0	0	0
CCOc1ccc(C2C(C#N)=C(N)SC(N)=C2C#N)cc1OCC	0	0	0	122	0	0
Cc1cc(Sc2nnc(/N=C/N(C)C)s2)c2ccccc2n1	98	0	0	0	0	0
COc1cc(/C=N/NC(=O)c2ccc3c(c2)OCCO3)cc(Cl)c1O	94	0	0	0	0	0
CC(=O)NNC(=O)c1cc2sccc2s1	-	0	0	0	0	0
Cn1c(SCC(=O)N2CCCC2)nc2ccccc21	0	0	0	+	0	0
Nc1ccc(NC(=O)CCN2CCOCC2)cc1	93	0	0	0	0	0
CC1=NN(Cc2ccccc2)C(=O)C1C(c1ccccc1)C(C#N)C#N (stereo not given)	98	0	0	0	0	0
SMILES	ALR inh	Efflux pump inh	PABP FP inh	eIF4H FP inh	PABP1 MLLE inh	UBC9 SUMO inh
COC(=O)c1ccccc1NC(=O)/C=C/C(=O)O	-	0	0	0	0	0
O=C(NCN1CCN(c2ccccc2)CC1)c1cnccn1	98	0	0	0	0	0
Cc1cc(/C=C2/C(=N)N3C(=NC2=O)SN=C3S(C)(=O)=O)c(C)n1-c1ccc(F)cc1	0	0	0	?	0	0
CC(C)Cn1c(-c2nn(C)cc2Cl)n[nH]c1=S	0	0	0	0	0	0
O=C(COC(=O)c1ccc[n+]([O-])c1)Nc1ccc(Cl)cc1[N+](=O)[O-]	-	0	-	-	0	-
c1ccc(CN(CC2=NCCN2)c2ccccc2)cc1	0	0	0	0	0	0
COc1ccc(Cl)cc1NC(=S)Nc1cccc(C)c1	0	0	0	0	0	0
